In experiment [1] the test system is Human papillomavirus type 1a protein E7 (residues 44-93). Briefly: small molecules binding HPV E7 44-93 – biochemical, small-molecule microarray, residues 44-93, 635 nm fluorescence, primary screen (AID 1108).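 Also: E7 fragment applied at 1 µg/mL in TBST for 1 h at 4 C; score combines spot fluorescence with its signal to noise ratio.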 As to conditions: fluorescence 635 nm, higher = more signal.
Experiment [2] can be described thus: hepatitis C replication reporter changes, two-sided – Huh7 cells, luciferase reporter, HCV replication inhibitor project, primary screen (AID 1109).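 Also: huh7 hepatoma cells harbouring a luciferase neomycin HCV replicon reporter; luciferase luminescence as measure of HCV replicon replication; test concentration not given here.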 As to conditions: Huh7 HCV replicon luciferase reporter, 48 h; higher = more signal. On the technique in general: In a reporter assay the amount or activity of a reporter protein is the signal.
Experiment [3] has as its target Left-right determination factor 2 (Homo sapiens) (UniProt O00292). Briefly: small molecules binding LEFTY2 protein – biochemical, small-molecule microarray, 635 nm fluorescence scan, primary screen (AID 1110). Particulars: higher = more signal.
The target of experiment [4] is Calmodulin-1 (Homo sapiens) (UniProt P0DP23). As to the kind of experiment: small molecules binding calmodulin-1 with EGTA – biochemical, small-molecule microarray, Cy5-labelled CALM1, profiling panel (AID 1111).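 Also: labelled calmodulin applied in Tris saline Tween buffer holding calcium plus EGTA and DTT.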 Particulars: Cy5-CALM1 binding fluorescence, higher = more signal.
Experiment [5] has the same target. As to the kind of experiment: small molecules binding Ca-loaded calmodulin-1 – biochemical, small-molecule microarray, Cy5-labelled CALM1, plus calcium, artefact control for SMM control-protein annotation, profiling panel (AID 1112).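 Also: score merges spot fluorescence with signal to noise from triplicate slides.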 Particulars: Cy5-CALM1 binding fluorescence, higher = more signal.
Experiment [6] can be described thus: probe aWnt5a binding to arrayed compounds – biochemical, biotinylated probe, 635/667 nm fluorescence, primary screen (AID 1113).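 Also: score merges 667 nm fluorescence intensity with signal-to-noise per printed feature.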 As to conditions: small-molecule microarray, higher = more signal.
Experiment [7] is described as follows: probe aShh binding to arrayed compounds – biochemical, biotinylated probe, 635/667 nm fluorescence, primary screen (AID 1114).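 Also: probe is biotin-labelled aShh protein from a stem cell growth factor screen; measures binding of labelled protein to compounds printed on the slide; score merges feature fluorescence at 667 nm with signal-to-noise.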 Particulars: small-molecule microarray, higher = more signal.
Experiment [8] is described as follows: probe aNog binding to arrayed compounds – biochemical, biotinylated probe, 635/667 nm fluorescence, primary screen (AID 1115).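 Also: probe is biotinylated aNog protein used at 0.15 µg/mL for 1 h at 4 C; z-score combines 667 nm fluorescence of each spot with its signal to noise.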 As to conditions: small-molecule microarray, higher = more signal.
For experiment [9], the target named is Torsin-1A-interacting protein 1 (Homo sapiens) (UniProt Q5JTV8). As to the kind of experiment: compound microarray binding of lysate hLAP1 – cell lysate, small-molecule microarray, COS7 lysate, 635/667 nm fluorescence, primary screen (AID 1116). Particulars: 635 nm fluorescence, higher = more signal.
The target of experiment [10] is Alpha-bungarotoxin (Bungarus multicinctus) (UniProt P60615). Briefly: compounds binding labelled alpha-BTX control protein – biochemical, small-molecule microarray, Alexa647 label, 635/667 nm fluorescence, artefact control for SMM control protein annotation, profiling panel (AID 1117). Particulars: alpha-BTX-A647 binding fluorescence, higher = more signal.

In PubChem BioAssay one finds composite z-score and z-score data, which are given here for 16 compounds.

Structures are written as SMILES.

Alpha-bungarotoxin (Bungarus multicinctus), sequence (P60615 whole entry, looked up): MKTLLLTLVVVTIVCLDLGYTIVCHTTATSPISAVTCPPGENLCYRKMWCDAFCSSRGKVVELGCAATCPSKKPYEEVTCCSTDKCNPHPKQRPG
Left-right determination factor 2 (Homo sapiens), sequence (O00292 whole entry, looked up): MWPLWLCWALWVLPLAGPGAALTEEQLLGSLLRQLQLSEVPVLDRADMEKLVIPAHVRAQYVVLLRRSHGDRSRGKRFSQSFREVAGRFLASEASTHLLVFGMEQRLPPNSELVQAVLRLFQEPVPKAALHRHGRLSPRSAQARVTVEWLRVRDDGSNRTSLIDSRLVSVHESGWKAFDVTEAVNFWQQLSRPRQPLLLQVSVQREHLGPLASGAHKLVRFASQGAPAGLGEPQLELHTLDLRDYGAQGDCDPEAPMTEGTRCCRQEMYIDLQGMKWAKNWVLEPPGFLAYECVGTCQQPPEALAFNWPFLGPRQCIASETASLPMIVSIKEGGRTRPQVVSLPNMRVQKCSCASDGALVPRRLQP
Torsin-1A-interacting protein 1 (Homo sapiens), sequence (Q5JTV8 whole entry, looked up): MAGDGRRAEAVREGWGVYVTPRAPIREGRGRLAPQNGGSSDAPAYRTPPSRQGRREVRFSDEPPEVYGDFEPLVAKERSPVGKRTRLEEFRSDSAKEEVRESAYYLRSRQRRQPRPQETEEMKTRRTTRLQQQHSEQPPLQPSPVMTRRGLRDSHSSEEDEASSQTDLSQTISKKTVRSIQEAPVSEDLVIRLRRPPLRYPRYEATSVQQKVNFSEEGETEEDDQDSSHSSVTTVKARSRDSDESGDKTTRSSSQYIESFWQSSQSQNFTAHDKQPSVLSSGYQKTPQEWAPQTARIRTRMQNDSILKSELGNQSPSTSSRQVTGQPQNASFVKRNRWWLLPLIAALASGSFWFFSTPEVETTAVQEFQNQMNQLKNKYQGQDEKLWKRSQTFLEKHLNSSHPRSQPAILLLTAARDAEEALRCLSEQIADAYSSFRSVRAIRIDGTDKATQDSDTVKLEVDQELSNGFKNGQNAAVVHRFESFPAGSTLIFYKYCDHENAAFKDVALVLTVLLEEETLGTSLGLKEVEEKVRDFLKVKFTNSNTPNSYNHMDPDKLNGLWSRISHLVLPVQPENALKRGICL

As for `C=C(COC)/C(=C/C[C@@H](OC(C)=O)c1ccccc1OCCO)c1cc(C(=O)OC)ccc1OC`, the composite z-score in experiment [1] was 1.3; in experiment [3], -0.145; in experiment [4], -0.249; in experiment [5], -0.808; in experiment [6] it was -0.1; in experiment [7], 0.0469. Moreover, the values for the composite z-score in experiment [8], in [9] and in experiment [10] were 0.0502, 1.46 and 0.324, respectively. This compound showed a z-score in [2] of -2.3.
As to `CCCCN1CC=CC23O[C@@H]4C=CCOC(=O)[C@@H]4[C@H]2C(=O)N(CCO)[C@@H]3C1=O` (stereo not given in full), the composite z-score in experiment [1] is -0.718; in [3], -2.32; in experiment [4], -0.483; in experiment [5], 0.856; in [6], -0.119; in experiment [7], 0.0893. The composite z-score in experiment [8] is 0.643; in [9], -0.401; in experiment [10], -1.48. The compound also returned a z-score in [2] of 0.407.
For the compound `CN1C(=O)C2C(C1=O)C1C=C(c3ccc(CO)cc3)C2C(c2cccs2)N1C` (stereo not given), the composite z-score in [1] is 0.104; in [3], -0.112; in [4], 1.47; in [5] it was 0.312; in [6], -0.1; in experiment [7], -0.0553. Moreover, the composite z-score was -0.12 in experiment [8], 2.17 in [9] and 1.86 in experiment [10]. Moreover, the z-score in [2] stood at 0.706.
In the case of `O=C1C2C=CC(C(O)c3ccc([N+](=O)[O-])cc3)N(Nc3ccccc3)C2C(=O)N1c1ccccc1` (stereo not given), the composite z-score in [1] is 0.342; in [3], -0.0424; in experiment [4], 0.0871; in experiment [5], -0.447; in experiment [6], -0.0512; in experiment [7], 0.284. Besides, the composite z-score was -0.175 in experiment [8], -0.175 in [9] and -0.0428 in [10]. The same compound had a z-score in [2] of 0.649.
For `N#Cc1ccc(C(O)C2C=CC3C(=O)N(c4ccccc4)C(=O)C3N2Nc2ccc([N+](=O)[O-])cc2)cc1` (stereo not given), the composite z-score in experiment [1] worked out at 0.632; in experiment [3] it was 0.0058; in [4], 2.16; in [5], 1.14; in experiment [6], 0.222; in experiment [7] it was 0.0434. Besides, the values for the composite z-score in experiment [8], in experiment [9] and in experiment [10] were 0.595, 1.69 and 1.96, respectively. In addition, the z-score in [2] is -1.2.
Turning to `C#CCN(C/C=C/c1ccccc1)[C@H](CO[Si](C)(C)C(C)(C)C)c1ccccc1`, the composite z-score in experiment [1] was -0.115; in [3], 0.301; in experiment [4], -0.488; in experiment [5], -1.03; in experiment [6], -0.0403; in experiment [7], -0.0553. Besides, the composite z-score in experiment [8] was -0.565; in [9], -0.221; in [10], -0.482. Besides, the z-score in [2] is -2.36.
With `COc1cc2c(cc1O)C(c1ccc(CN3CCCC3)cc1)N(Cc1cccc(OC(F)(F)F)c1)CC2` (stereo not given), the composite z-score in experiment [1] was 0.743; in experiment [3], 0.629; in [4], -0.0262; in [5], -0.664; in experiment [6], -0.203; in experiment [7] it was -0.0522. The composite z-score in [8] stood at 0.0583; in experiment [9], 0.62; in [10], 1.61. The z-score in [2] is -3.63.
`COCCOC(=O)N1C(=O)[C@@]2(c3cc(C#CC4=CCCCC4)ccc31)[C@H](C(=O)N1CCc3cc(OC)c(OC)cc3C1)[C@H]1C(=O)O[C@H](c3ccccc3)[C@H](c3ccccc3)N1[C@@H]2c1ccc(O)cc1`: the composite z-score amounted to 1.42 in [1]; 0.761 in experiment [3]; 1.74 in experiment [4]; 0.673 in [5]; 0.18 in experiment [6]; 0.482 in experiment [7]. The results for the composite z-score in experiment [8], in experiment [9] and in experiment [10] were 0.707, 1.34 and 0.967, respectively. In experiment [2], this compound yielded a z-score of -0.934.
On to `C=CCNC(=O)[C@H]1[C@@H]2C(=O)O[C@@H](c3ccccc3)[C@@H](c3ccccc3)N2[C@@H](c2ccccc2OCCO)[C@]12C(=O)N(C(=O)OCCOC)c1ccccc12`, for which the composite z-score in experiment [1] was 1.11; in experiment [3], 0.142; in [4], 0.336; in experiment [5] it was 0.287; in [6], -0.124; in [7] it was 0.0684. Further, the composite z-score in experiment [8] was 0.86; in experiment [9], 1.13; in [10], 1.53. The z-score in [2] is -3.16.
On to `COC(=O)[C@@]1(Cc2ccc(F)cc2)[C@H]2c3cc(C(=O)N(C)C)n(CCn4cc([N+](=O)[O-])nc4C)c3C[C@H]2CN1C(=O)c1ccccc1`, for which the composite z-score was 0.81 in experiment [1]; -0.831 in [3]; 0.892 in [4]; 0.378 in [5]; -0.003 in experiment [6]; 0.631 in [7]. The composite z-score in [8] turned out to be 1.08; in [9], 1.49; in experiment [10] it was 0.0533. Further, the z-score in [2] was -0.112.
Turning to `C=CCC(OC(C)=O)[C@@H]1[C@@H](N(Cc2ccc(-c3ccccc3)cc2)C(=O)c2cccc3ccccc23)c2cc(OCCCO)ccc2N1C(=O)c1ccc2ccccc2c1` (stereo not given in full), the composite z-score in [1] is 0.403; in experiment [3], -0.0981; in experiment [4], 0.187; in experiment [5], 0.188; in [6] it was -0.0685; in experiment [7], -0.399. In addition, the composite z-score in experiment [8] is -0.258; in [9] it was -0.0482; in experiment [10], 0.971. Moreover, the z-score in experiment [2] is -0.464.
Turning to `COCCOC(=O)N1C(=O)[C@@]2(c3cc(C#CC4(O)CCCCCC4)ccc31)[C@H](C(=O)NC[C@H](O)c1ccccc1)[C@H]1C(=O)O[C@H](c3ccccc3)[C@H](c3ccccc3)N1[C@@H]2c1ccc(O)cc1`, the composite z-score was -0.132 in experiment [1]; 0.0174 in experiment [3]; 1.37 in experiment [4]; -0.112 in experiment [5]; 0.0718 in experiment [6]; -0.0055 in experiment [7]. For the same compound, the composite z-score in experiment [8] is -0.111; in experiment [9], 1.14; in experiment [10], 1.61. The same compound gave a z-score in experiment [2] of -0.68.
Take `C=CCN1C(=O)[C@]2(O[C@H](CCO)[C@@H]([Si](C)(C)c3ccc(OC)cc3)[C@@H]2C)c2ccccc21`: the composite z-score in experiment [1] was 0.925; in [3], -0.774; in [4] it was -0.0667; in experiment [5], -0.0278; in experiment [6] it was -0.232; in experiment [7] it was -0.358. Further, the composite z-score in experiment [8] was -0.118; in [9] it was -0.547; in [10], -0.0693. In addition, the z-score in experiment [2] is -5.21.
As for `CC(C)(C)N1CC=CC23O[C@@H]4/C=C\CCCOC(=O)C4[C@H]2C(=O)N(CCCCCCO)[C@@H]3C1=O` (stereo not given in full), the composite z-score is -0.802 in [1]; -1.03 in experiment [3]; -0.558 in experiment [4]; 0.337 in experiment [5]; -0.0873 in [6]; 0.0952 in experiment [7]. The composite z-score is 0.382 in experiment [8], 1.24 in [9] and -1.34 in [10]. The compound also yielded a z-score in experiment [2] of -0.762.
On to `C=C(COC)/C(=C/C[C@H](OC(=O)c1ccncc1)c1cccc(OCCO)c1)c1cnc2ccccc2c1`, for which the composite z-score in [1] is -0.378; in experiment [3], 0.791; in experiment [4] it was 0.697; in [5], -0.64; in experiment [6] it was -0.0944; in [7] it was 0.235. The composite z-score in [8] is -0.145; in experiment [9], 0.756; in [10] it was 3.02. This compound also gave a z-score in [2] of -1.56.
Regarding `O=C1O[C@@H](c2ccccc2)[C@@H](c2ccccc2)N2[C@@H](c3ccc(OCCO)cc3)[C@]3(C(=O)Nc4ccc(C#CCCO)cc43)[C@@H](C(=O)Nc3nc4ccccc4s3)[C@H]12`, the composite z-score in [1] stood at 1.36; in experiment [3], 0.364; in [4] it was 0.84; in experiment [5], 0.338; in experiment [6], 0.0219; in experiment [7], 0.0639. In addition, the composite z-score in experiment [8] is -0.353; in [9], 0.82; in experiment [10], 0.626. In addition, in [2], the z-score was -1.36.
